# Sampled rows, rich in hits. Any-hit rate of the full collection: about 2.6%.
# A3G deaminase: blocks human APOBEC3G single-stranded DNA deamination | Q9HC16 | recombinant A3G, ssDNA deamination FAM/TAMRA fluorescence | inhibition, % at 20 µM | 330,000 tested, 0.28% active;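 active means inhibition of at least 40% at 20 µM, with no more than 30% in the related APOBEC3A deaminase screen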;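 further: plate controls were DMSO wells with A3G for no effect and wells lacking A3G enzyme for full effect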
# APOBEC3A inh: human APOBEC3A DNA deaminase inhibition. 330,000 tested, 0.41% active. P31941. recombinant A3A, FAM/TAMRA ssDNA deamination fluorescence. AID 493011. inhibition, % at 20 µM;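 active means at least 40% inhibition at 20 µM here, with at most 30% in a related deaminase screen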;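 further: plate controls were A3A with DMSO for no effect and wells lacking A3A enzyme for full effect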
# Target sequence (P31941 whole entry, looked up): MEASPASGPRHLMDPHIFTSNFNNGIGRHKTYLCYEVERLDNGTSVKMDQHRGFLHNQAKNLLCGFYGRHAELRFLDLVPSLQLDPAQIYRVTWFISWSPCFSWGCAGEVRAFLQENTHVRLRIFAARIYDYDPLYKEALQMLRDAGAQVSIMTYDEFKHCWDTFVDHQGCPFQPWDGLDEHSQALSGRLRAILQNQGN
# PABP polyA inh: blocks human PABP binding to poly(A) RNA; fluorescence polarization; calls only at 35 µM; 290,000 tested, 1% active; AID 2014;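 further: calls also rest on retests at 20 µM and on dose response follow-up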
# PABP1 MLLE inh: blocks PAM2 peptide binding to the PABP1 MLLE domain. P11940. GST-MLLE / FITC-PAM2 fluorescence polarization. inhibition, % at 20 µM. 360,000 tested, 0.36% active; in the data active means inhibition above about 35%, passing the limit was not always enough;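 further: plate controls were DMSO wells with GST-MLLE for no effect and wells lacking GST-MLLE protein for full effect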
# eIF4H FP inh: inhibitors of RNA binding by human eIF4H | inhibition, % at 35 µM | 290,000 tested, 0.94% active | Q15056 | eIF4H fluorescence polarization binding assay;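 further: calls also rest on retests at 20 µM and on dose response follow-up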
# PHOSPHO1 block: inhibitors of human PHOSPHO1 phosphatase. inhibition, % at 13.3 µM. recombinant PHOSPHO1, absorbance phosphatase assay. Q8TCT1. 290,000 tested, 1.1% active; in the data active means inhibition above about 60%
# A3A conf: APOBEC3A (human) deaminase inhibition, confirmed | shares compounds with APOBEC3A inh | recombinant A3A, ssDNA deaminase UDG fluorescence assay | inhibition, % at 20 µM | 1,400 tested, 63% active;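 active means inhibition reaching a set limit, 80% of the first screen's cutoff, at 20 µM in any replicate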;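 further: plate controls were DMSO wells with A3A for no effect and wells lacking A3A enzyme for full effect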
# UDG A3A counter: inhibits UDG, flagging false APOBEC3A inhibitors. AID 504714. shares compounds with APOBEC3A inh. UDG counterscreen, FAM/TAMRA uracil oligo fluorescence. inhibition, % at 20 µM. 1,000 tested, under 10 active
# Starred values were filed as active, the others as inactive; i = inactive; ? = inconclusive; . = no result given; + = active, no number; ! = not active in a repeat. Unless noted, how the calls were made is not given here.
SMILES,A3G deaminase,APOBEC3A inh,PABP polyA inh,PABP1 MLLE inh,eIF4H FP inh,PHOSPHO1 block,A3A conf,UDG A3A counter
CCOC(=O)C1=C(COC(=O)/C=C/c2ccco2)NC(=O)NC1C (centres undefined),5,48*,.,-1,.,.,44*,4
COc1ccc2sc(NC(=O)c3ccco3)nc2c1,29,61*,i,-106,-2,96*,48*,-2
CCCn1c(=O)c2sccc2n2c(CCCC(=O)NCc3ccco3)nnc12,15,46*,+,-1,78*,29,34*,.
COc1ccc(OCC(=O)Nc2nnc(S(=O)(=O)N3CCCCCC3)s2)cc1,-2,-1,i,-10,6,25,.,.
CCOC(=O)C1Nc2ccc(C(=O)O)cc2C2C=CCC12 (centres undefined),27,81*,+,50*,96*,3,89*,1
Oc1ccccc1/C=N/[n+]1ccccc1,15,69*,.,-81,.,15,66*,-1
O=C(Cn1nnc2ccccc21)OCC(=O)c1ccc(Cl)c(Cl)c1,0,41*,i,-3,0,8,1,.
Cc1nc(CCNC(=O)CC2C(=O)NCCN2Cc2ccc(F)cc2)sc1C (centres undefined),-5,-4,i,22,32,20,.,.
COc1ccc(C(=O)N[C@H](C(=O)NCc2cccs2)C(C)C)cc1,-4,40*,i,-91,3,-14,12,-1
C#CCOCCOCCOCCNc1nc(N2CCN(C(=O)[C@H](C(C)C)n3cc(CCO)nn3)CC2)nc(N2CCN(C(=O)[C@H](C)n3cc(CCCN=C(N)N)nn3)CC2)n1,.,.,.,11,.,.,.,.
O=[N+]([O-])c1ncccc1OCc1ccc(-c2ccccc2)cc1,-13,8,i,-23,1,36,.,.
Cc1cccc(OCCC(=O)Nc2ccc(F)c(Cl)c2)c1,-10,1,i,1,-6,-1,.,.
Cc1nc2sc(C(=O)c3ccccc3)c(N)c2c(C)c1C,-9,-4,i,2,2,18,.,.
CC(=O)c1ccc(S(=O)(=O)N2Cc3ccccc3CC2C(=O)O)cc1 (centres undefined),19,56*,+,1,99*,16,56*,2
CCOC(=O)C1=C(C)N=C2SCCC(=O)N2C1c1cc(Br)ccc1OC (centres undefined),-4,40*,.,-90,.,.,-7,-1
CCN(CC(=O)Nc1ccc(NC(C)=O)cc1)C(=O)/C=C/c1cn(-c2ccccc2)nc1-c1cccs1,4,45*,.,-49,.,.,16,.
Cn1c(CCC(=O)Nc2cc(S(C)(=O)=O)ccc2Cl)nc2cc(S(=O)(=O)N3CCOCC3)ccc21,26,74*,.,-111,.,.,76*,3
O=C(O)c1ccc(N/N=C/C=C/c2ccc([N+](=O)[O-])o2)cc1,25,48*,i,-150,24,26,41*,.
COc1cccc(CNC(=O)c2cccc(S(=O)(=O)N3CCN(C)CC3)c2)c1,12,68*,i,-142,-5,24,50*,1
COC(=O)C1=C(C)N(Cc2ccccc2)C(=NCC(C)C)N[C@H]1c1cccc(C(F)(F)F)c1,16,48*,.,-116,.,.,75*,3
COc1ccc2c(C=O)c[nH]c2c1,2,0,i,-7,7,-4,.,.
CCc1nc2c(OCc3ccc(C(F)(F)F)cc3)cccn2c1N(C)C(=O)c1ccc(C)cc1,.,.,.,5,.,.,.,.
O=C(Nc1ccc2c(c1)OCO2)c1cccc(S(=O)(=O)N2CCOCC2)c1,-1,1,i,-3,5,25,.,.
CCN1CCN(C(=S)Nc2ccc(Cl)c(Cl)c2)CC1,0,0,i,-83,1,4,.,.
CCN1/C(=C/c2ccc3cccc(C)c3[n+]2CC)Sc2ccccc21,24,70*,i,-182,0,-18,85*,5
SMILES,A3G deaminase,APOBEC3A inh,PABP polyA inh,PABP1 MLLE inh,eIF4H FP inh,PHOSPHO1 block,A3A conf,UDG A3A counter
O=C(CCNS(=O)(=O)c1cccc(C(F)(F)F)c1)NCc1ccco1,-2,0,.,-15,.,.,.,.
COc1ccc2c(Cl)c(C(=O)N/N=C3\CCCC(=O)C3)sc2c1,-14,-1,i,-119,?,28,.,.
CCCCCCN(C(=O)CCCCCN1C(=O)NC(c2cccc([N+](=O)[O-])c2)C(C(=O)OCc2ccccc2)=C1C)C(C(=O)NCCCC)c1ccc(OCC(=O)OC)c(C(=O)OC)c1 (centres undefined),-11,-5,i,.,-12,26,.,.
CC(=O)OCCCn1c(C)[n+](C)c2cc(Cl)c(Cl)cc21,19,87*,i,-137,-16,5,73*,2
COc1cc(Br)cc2cc(C(=O)N3CCOCC3)c(=O)oc12,0,-4,i,15,-8,30,.,.
CCN1C(=O)[C@@H]2Cc3c([nH]c4ccccc34)C(c3cc(OC)c(OC)c(OC)c3)N2C1=S (some centres undefined),-10,59*,i,-33,-14,.,-8,-6
O=C(CSc1nc2sccc2c(=O)[nH]1)N1CCN(c2ccccc2)CC1,15,87*,+,-86,62,28,53*,-2
COc1cc(OC)cc(C(=O)OCC(=O)Nc2cccc(S(=O)(=O)NC3=NCCCCC3)c2)c1,-1,88*,.,15,.,.,-4,2
Cc1cc(C)cc(NS(=O)(=O)c2ccc(NC(=S)NC(=O)c3cccs3)cc2)c1,-6,2,i,34,5,5,.,.
CN(c1ccc(C(=O)NC2CCCCC2)cc1)S(=O)(=O)c1ccccc1,-1,4,i,11,-6,20,.,.
COc1cc2c(cc1OC)C[N+](C)(C)CC2,11,45*,i,-110,5,-44,75*,-4
Cc1nn(C(C)(C)C)c(OC(=O)C2CCCC2)c1S(=O)(=O)c1ccccc1,.,.,i,6,-6,37,.,.
C[n+]1cnn2c1SCC1(COC1)C2,26,45*,.,-126,.,92*,85*,-1
c1ccc(Sc2ccncc2)cc1,.,.,.,37,.,.,.,.
O=C1c2cccc3c2C2(O)c4c1cccc4C(=O)c1cccc(c12)C3=O,.,.,.,7,.,.,.,.
CC1(C)CC(=O)C2=C(C1)NC(SCC(=O)Nc1ccccc1)=C(C#N)C2c1ccco1 (centres undefined),-5,-2,i,9,-9,2,.,.
CN(C)c1cc[n+](CC(=O)Nc2ccc(OC(F)F)cc2)cc1,11,48*,i,-101,-2,12,65*,-3

# Screening results from PubChem BioAssay.
